# According to ChEMBL document CHEMBL4513216, “Probing the Open Global Health Chemical Diversity Library for Multistage-Active Starting Points for Next-Generation Antimalarials” (ACS Infect Dis, 2020):
# Out of some 69,000 compounds screened, about 8,600 (12%) showed an effect of 50% or more. The list comes from a sample in which strong results are over-represented; it also holds similar structures and randomly drawn compounds.
# Test system: Plasmodium berghei
# Test: Screen against P. berghei liver stage (PbLuc), transformed with Luciferase, at 10uM
# Assay type: functional, HepG2
# Details: tested at 10 uM
row,SMILES,INHIBITION [%]
1,CC(=O)N1CCC(c2n[nH]c3nccnc23)CC1,8.53
2,Cc1ccc(C(=O)N2CCn3c(COCC4CC4)cnc3C2C)s1 (configuration not stated),-3.24
3,CCn1cc(CN2CCN(CC(O)c3ccc(C)cc3C)CC2)cn1 (configuration not stated),5.11
4,COCC(=O)NC1CC2(CCN(CCO)CC2)c2ccccc21 (configuration not stated),33.1
5,O=C(C1CC(F)(F)C1)N1C[C@@H]2CN(Cc3ccsc3)CCO[C@@H]2C1,41.6
6,Cc1ccc(CN2CC[C@H]3CO[C@H](CN4CCCC4)[C@H]3C2)o1,7.7
7,c1cnc2c(CN3CCCCC3c3ccncn3)cnn2c1 (configuration not stated),16.5
8,Cn1nccc1C1CCN(Cc2cnn(-c3ccccc3)n2)CC1,81.2
9,CCOC(=O)C1CC2(CCCCC2)N2CCC(=O)N12 (configuration not stated),54
10,O=S1(=O)C[C@@H]2[C@H](C1)N(Cc1cc(F)cc(F)c1)CCN2CCO,33.7
11,c1ccc(OCCNC2CCCN(Cc3noc(C4CC4)n3)C2)cc1 (configuration not stated),-52.5
12,Cc1ccc2[nH]c(C3CCN(C)CC3)nc2c1,-17.9
13,CC(C)[C@H](N)C(=O)N1CCCC(C2=Nc3ccccc3S(=O)(=O)N2)C1 (some centres not stated),26.4
14,CC(C)c1nn(C)cc1CNCc1cccnc1N(C)C,14.7
15,O=C1C[C@H]2[C@H](CCN2C(=O)c2ccno2)N1CC1CC1,41.4
16,COCCNC(=O)N1CCN(C(=O)Cc2ccccc2F)CC1,-63.6

row,SMILES,INHIBITION [%]
1,CCc1ccc(CN2C[C@H](OCC(=O)N(C)C)[C@H]3COC[C@H]32)o1,26.5
2,Cc1noc(C)c1CN(C)Cn1c(=O)oc2ccccc21,50.4
3,Cc1ccc2c(c1)SCC(=O)N2CC(=O)N1CCCC1c1cc(C)on1 (configuration not stated),-1.45
4,CCc1nccc(CN2CCC(CNC(=O)C3CCC(C)CC3)C2)n1 (configuration not stated),7.43
5,COc1ccc(CN2CC[C@H]3[C@H]2CCN3C(=O)c2cnn(C)c2)cc1,39.8
6,CCN(CC)S(=O)(=O)c1ccc(CNC(=O)N2CCC(C#N)CC2)cc1,45.7
7,Cc1cc(C)nc(N2CCC(C(=O)Nc3ncc[nH]3)CC2)n1,47.9
8,CN(C)c1cc(C2CCCN2C(=O)c2noc3c2CCCC3)ccn1 (configuration not stated),-13.2
9,CN1CCOC(CNC(=O)CCCOc2ccccc2F)C1 (configuration not stated),52
10,Cc1nc(C)n(CC2CCCCN2c2ncnc3ccsc23)n1 (configuration not stated),27.8
11,CCn1cc(NC(=O)C2CCN(Cc3nc(C)c(C)o3)CC2)cn1,8.31
12,COC[C@@]12CC[C@@H](N3CCOCC3)C[C@H]1CCN(c1ccc(Cl)cn1)C2,16.7
13,CCCC1c2ccccc2CCN1CCS(C)(=O)=O (configuration not stated),22.8
14,COc1ccccc1OC1CCN(C(=O)C2CCCN(C)C2)CC1 (configuration not stated),62.8
15,Cc1nccc(NCc2cncc3c2CCN(S(C)(=O)=O)C3)n1,59.3
16,Cc1nc(N2CCC3(CCCN(CCO)C3=O)C2)c2sccc2n1 (configuration not stated),40.5
